From PubChem BioAssay
“And” between values parts separate entries of the source, which are not always exact repeats. Identical values can stand only once. Some structures have more than one record in an assay (separate samples or runs), and their calls can disagree. The source made the active and inactive calls.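 Rule for the calls, unless noted: active = normalized viability below 100% at a tested concentration; inactive = the rest.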

Experiments:
[1] = viability loss with induced miR-34 in A549 – imaging, A549 dox-inducible miR-34, nuclei and caspase counts, primary screen (AID 1347080;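 active = compounds whose cell count with miR-34 switched on is under 0.7 times the count with it off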); conditions: A549 miR-34 inducible, Hoechst nuclei count, 48 h
[2] = MELAS cybrid and Rieske KO viability enhancers – cell-based, MELAS cybrids, Rieske KO mouse fibroblasts, CellTiter-Glo, primary screen (AID 1508586;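 active = mean z-score across replicates of 1.96 or higher in either the MELAS or the Rieske mutant cell line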;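 note: z relative to plate mean and SD of compound and empty wells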); conditions: low glucose
[3] = drug combination growth inhibition, ovarian cancer – cell-based, oncology-focused library, rucaparib conditional, profiling panel (AID 1508598); conditions: patient-derived ovarian cancer cells, CellTiter-Glo viability, 144 h, stronger effect = lower value
[4] = stronger effect = lower value, cell number ratio, induced over uninduced
[5] = measured here: relative caspase fold change +Dox/-Dox
[6] = measured here: total cells with miR-34 induction, stronger effect = lower value
[7] = measured here: total cells without miR-34 induction
[8] = MELAS cybrid survival, CellTiter-Glo 48 h, stronger effect = higher value
[9] = Rieske KO mouse fibroblast survival, CellTiter-Glo 72 h
[10] = at 0.000305 µM, OCI-C5x cells, with rucaparib 10 µM, 100% = cells with rucaparib alone
[11] = at 0.000305 µM, OCI-C5x cells, without rucaparib
[12] = at 0.000305 µM, OCI-P5x cells, with rucaparib 20 µM, 100% = cells with rucaparib alone
[13] = at 0.000305 µM, OCI-P5x cells, without rucaparib
[14] = at 0.00122 µM, OCI-C5x cells, with rucaparib 10 µM, 100% = cells with rucaparib alone
[15] = at 0.00122 µM, OCI-C5x cells, without rucaparib
[16] = at 0.00122 µM, OCI-P5x cells, with rucaparib 20 µM, 100% = cells with rucaparib alone
[17] = at 0.00122 µM, OCI-P5x cells, without rucaparib
[18] = at 0.00488 µM, OCI-C5x cells, with rucaparib 10 µM, 100% = cells with rucaparib alone
[19] = at 0.00488 µM, OCI-C5x cells, without rucaparib
[20] = at 0.00488 µM, OCI-P5x cells, with rucaparib 20 µM, 100% = cells with rucaparib alone
[21] = at 0.00488 µM, OCI-P5x cells, without rucaparib
[22] = at 0.0195 µM, OCI-C5x cells, with rucaparib 10 µM, 100% = cells with rucaparib alone
[23] = at 0.0195 µM, OCI-C5x cells, without rucaparib
[24] = at 0.0195 µM, OCI-P5x cells, with rucaparib 20 µM, 100% = cells with rucaparib alone
[25] = at 0.0195 µM, OCI-P5x cells, without rucaparib
[26] = at 0.0781 µM, OCI-C5x cells, with rucaparib 10 µM, 100% = cells with rucaparib alone
[27] = at 0.0781 µM, OCI-C5x cells, without rucaparib
[28] = at 0.0781 µM, OCI-P5x cells, with rucaparib 20 µM, 100% = cells with rucaparib alone
[29] = at 0.0781 µM, OCI-P5x cells, without rucaparib
[30] = at 0.313 µM, OCI-C5x cells, with rucaparib 10 µM, 100% = cells with rucaparib alone
[31] = at 0.313 µM, OCI-C5x cells, without rucaparib
[32] = at 0.313 µM, OCI-P5x cells, with rucaparib 20 µM, 100% = cells with rucaparib alone
[33] = at 0.313 µM, OCI-P5x cells, without rucaparib
[34] = at 1.25 µM, OCI-C5x cells, with rucaparib 10 µM, 100% = cells with rucaparib alone
[35] = at 1.25 µM, OCI-C5x cells, without rucaparib
[36] = at 1.25 µM, OCI-P5x cells, with rucaparib 20 µM, 100% = cells with rucaparib alone
[37] = at 1.25 µM, OCI-P5x cells, without rucaparib
[38] = at 5 µM, OCI-C5x cells, with rucaparib 10 µM, 100% = cells with rucaparib alone
[39] = at 5 µM, OCI-C5x cells, without rucaparib
[40] = at 5 µM, OCI-P5x cells, with rucaparib 20 µM, 100% = cells with rucaparib alone
[41] = at 5 µM, OCI-P5x cells, without rucaparib

CCC1OC(=O)C(C)C(OC2C[C@@](C)(OC)C(O)C(C)O2)C(C)C(OC2OC(C)CC(N(C)C)C2O)[C@](C)(O)CC(C)C(=NOCOCCOC)C(C)C(O)[C@]1(C)O (stereo partly specified)
9240: cell count [1, 6]
0.815: z-score [2, 9]
inactive: fold change [1, 4] 0.909 | z-score [2, 8] -0.34
10200: cell count [1, 7]
0.933: fold change [1, 5]

Cc1ccc(CNc2ncnc3ccc(-c4ccc(CO)o4)cc23)o1
inactive: fold change [1, 4] 0.916 | z-score [2, 8] -0.414
8210: cell count [1, 7]
0.52: fold change [1, 5]
0.153: z-score [2, 9]
7510: cell count [1, 6]

Cc1ccc(S(=O)(=O)C=CC#N)cc1
0.678: fold change [1, 5]
-0.608: z-score [2, 9]
7850: cell count [1, 7]
inactive: fold change [1, 4] 0.909 | z-score [2, 8] -0.499
7140: cell count [1, 6]

COc1cc(Br)c(Nc2nc(-c3c(C)nc4ncccn34)cs2)c(Br)c1
active: viability [3, 12] 95.1% | viability [3, 13] 90.4% | viability [3, 16] 94.4% | viability [3, 17] 96.8% | viability [3, 21] 95.9% | viability [3, 29] 98.6% | viability [3, 36] 78.1% | viability [3, 37] 97.5% | viability [3, 40] 30.8% | viability [3, 41] 19%
inactive: fold change [1, 4] 1.04 and 0.88 | viability [3, 10] 125% | viability [3, 11] 110% | viability [3, 14] 131% | viability [3, 15] 111% | viability [3, 18] 131% | viability [3, 19] 109% | viability [3, 20] 100% | viability [3, 22] 135% | viability [3, 23] 110% | viability [3, 24] 101% | viability [3, 25] 102% | viability [3, 26] 136% | viability [3, 27] 111% | viability [3, 28] 101% | viability [3, 30] 118% | viability [3, 31] 108% | viability [3, 32] 100% | viability [3, 33] 100% | viability [3, 34] 122% | viability [3, 35] 115% | viability [3, 38] 129% | viability [3, 39] 140%
0.545 and -1.29: z-score [2, 9]
0.552 and 0.466: fold change [1, 5]
1800 and 1730: cell count [1, 6]
2.29 (active) and 1.89 (inactive): z-score [2, 8]
1740 and 1960: cell count [1, 7]

CC(C)c1c(C(=O)Nc2ccccc2)c(-c2ccccc2)c(-c2ccc(F)cc2)n1CCC(O)CC(O)CC(=O)O (stereo unspecified)
inactive: fold change [1, 4] 1.21 | z-score [2, 8] 0.917
5220: cell count [1, 6]
0.989: fold change [1, 5]
-1.34: z-score [2, 9]
4330: cell count [1, 7]

C=CS(=O)(=O)NC1CCN(C(=O)CNc2cc(I)c(Cl)cc2OC)CC1
1.48: z-score [2, 9]
active: viability [3, 12] 97.3% | viability [3, 25] 96.9% | viability [3, 29] 90.5% | viability [3, 31] 93.3% | viability [3, 32] 93.4% | viability [3, 33] 95.6% | viability [3, 36] 96.2% | viability [3, 37] 84.8% | viability [3, 40] 90.8% | viability [3, 41] 86%
4400: cell count [1, 6]
4020: cell count [1, 7]
0.391: fold change [1, 5]
inactive: fold change [1, 4] 1.09 | z-score [2, 8] 0.491 | viability [3, 10] 129% | viability [3, 11] 112% | viability [3, 13] 100% | viability [3, 14] 117% | viability [3, 15] 106% | viability [3, 16] 108% | viability [3, 17] 101% | viability [3, 18] 110% | viability [3, 19] 116% | viability [3, 20] 103% | viability [3, 21] 102% | viability [3, 22] 117% | viability [3, 23] 102% | viability [3, 24] 101% | viability [3, 26] 121% | viability [3, 27] 107% | viability [3, 28] 107% | viability [3, 30] 119% | viability [3, 34] 111% | viability [3, 35] 106% | viability [3, 38] 117% | viability [3, 39] 105%

C[C@]12C=CC(=O)C=C1CC[C@@H]1[C@H]2C(=O)C[C@@]2(C)[C@H]1CC[C@@]2(O)C(=O)CO
7790: cell count [1, 6]
8660: cell count [1, 7]
0.898: fold change [1, 5]
inactive: fold change [1, 4] 0.899 | z-score [2, 8] -0.304 | viability [3, 10] 112% | viability [3, 11] 111% | viability [3, 14] 111% | viability [3, 15] 107% | viability [3, 18] 107% | viability [3, 19] 102% | viability [3, 22] 110% | viability [3, 23] 102% | viability [3, 26] 109% | viability [3, 27] 101% | viability [3, 30] 120% | viability [3, 34] 111% | viability [3, 38] 115%
active: viability [3, 12] 93.3% | viability [3, 13] 93.5% | viability [3, 16] 95.9% | viability [3, 17] 93.2% | viability [3, 20] 91% | viability [3, 21] 90.1% | viability [3, 24] 88.4% | viability [3, 25] 84.5% | viability [3, 28] 85% | viability [3, 29] 88.3% | viability [3, 31] 94.4% | viability [3, 32] 85.2% | viability [3, 33] 78.8% | viability [3, 35] 97.7% | viability [3, 36] 85.8% | viability [3, 37] 76.5% | viability [3, 39] 98.1% | viability [3, 40] 75.2% | viability [3, 41] 77.4%
-0.016: z-score [2, 9]

CCOC(=O)c1[nH]c2cc(Cl)ccc2c1C(C(=O)NC(C)(C)C)N(C=O)Cc1ccc(Cl)cc1 (stereo unspecified)
2750: cell count [1, 6]
0.584: fold change [1, 5]
-1.07: z-score [2, 9]
2780: cell count [1, 7]
inactive: fold change [1, 4] 0.989 | z-score [2, 8] -0.405 | viability [3, 10] 118% | viability [3, 11] 105% | viability [3, 14] 112% | viability [3, 15] 113% | viability [3, 18] 113% | viability [3, 19] 104% | viability [3, 22] 110% | viability [3, 23] 116% | viability [3, 26] 114% | viability [3, 27] 102% | viability [3, 29] 103% | viability [3, 30] 108% | viability [3, 31] 106% | viability [3, 34] 111% | viability [3, 35] 105% | viability [3, 36] 103% | viability [3, 37] 102% | viability [3, 38] 116% | viability [3, 39] 120% | viability [3, 41] 101%
active: viability [3, 12] 75.1% | viability [3, 13] 82% | viability [3, 16] 66.5% | viability [3, 17] 73% | viability [3, 20] 67.1% | viability [3, 21] 64.8% | viability [3, 24] 69.4% | viability [3, 25] 63.9% | viability [3, 28] 96.7% | viability [3, 32] 99.6% | viability [3, 33] 99.6% | viability [3, 40] 62%
